Measurements published in PubChem BioAssay (NCI).
About 79,000 compounds went through this panel and 15% of them were active in at least one assay; those are over-represented in the sample as a whole. Values without a mark were called inactive. Activity calls are given as the source filed them. Cut-off read from the data, not from the text of the source: active = growth inhibition above about 70%; inactive = the rest.

How the values were obtained:
[1] = NCI Yeast Anticancer Drug Screen. Data for the rad50 strain (AID 155);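 note: 0% = growth of vehicle-only cultures of the same strain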; conditions: S. cerevisiae rad50 strain growth inhibition, stronger effect = higher value
Method in brief: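 Readout: growth inhibition relative to vehicle-treated cultures. Compound exposure was carried out in a genetically defined yeast strain deficient in DNA damage repair.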

[2] = NCI Yeast Anticancer Drug Screen. Data for the mec2-1 strain (AID 157); conditions: S. cerevisiae mec2-1 strain, stronger effect = higher value
Method in brief: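 Mutant yeast (mec2-1) grown with compound; growth inhibition relative to vehicle control reported.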

[3] = NCI Yeast Anticancer Drug Screen. Data for the sgs1 mgt1 strain (AID 161);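 note: 0% = growth of cultures given vehicle only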; conditions: S. cerevisiae sgs1 mgt1 strain, stronger effect = higher value
Method in brief: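 Percent growth inhibition was derived by comparing compound-exposed mutant yeast with vehicle-exposed cultures. The strain carries alterations in DNA damage repair.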

[4] = NCI Yeast Anticancer Drug Screen. Data for the cln2 rad14 strain (AID 165);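 note: 0% = growth equal to vehicle treated cultures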; conditions: S. cerevisiae cln2 rad14 strain, stronger effect = higher value
Method in brief: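 Readout is yeast growth inhibition versus vehicle-treated controls, using a strain with cln2 and rad14 alterations exposed to compound.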

[5] = NCI Yeast Anticancer Drug Screen. Data for the bub3 strain (AID 167); conditions: S. cerevisiae bub3 mutant strain, stronger effect = higher value
Method in brief: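 Readout: yeast growth inhibition, expressed relative to vehicle-only wells. The test organism is a mutant strain from a panel with lesions in DNA repair or checkpoint genes.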

[6] = NCI Yeast Anticancer Drug Screen. Data for the mlh1 rad18 strain (AID 175); conditions: S. cerevisiae mlh1 rad18 strain growth inhibition, stronger effect = higher value
Method in brief: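 Genetically defined yeast (DNA repair-deficient) exposed to compounds; growth inhibition determined relative to vehicle.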

[7] = at 5.0 µM (retest, dose inferred, filed as 0.5)
[8] = at 50.0 µM (retest, dose inferred, filed as 5.0)

Row | Compound | growth inhibition [1, 7] [%] | growth inhibition [1, 8] | growth inhibition ([1]; at 50.0 µM) | growth inhibition [2, 7] [%] | growth inhibition [2, 8] | growth inhibition ([2]; at 50.0 µM) | growth inhibition [3, 7] [%] | growth inhibition [3, 8] | growth inhibition ([3]; at 50.0 µM) | growth inhibition [4, 7] [%] | growth inhibition [4, 8] | growth inhibition ([4]; at 50.0 µM) | growth inhibition [5, 7] [%] | growth inhibition [5, 8] | growth inhibition ([5]; at 50.0 µM) | growth inhibition [6, 7] [%] | growth inhibition [6, 8] | growth inhibition ([6]; at 50.0 µM)
1 | Cc1ccc(C(=Nc2ccccc2)N=P(c2ccccc2)(c2ccccc2)c2ccccc2)cc1 | 56 | 98% (active) | 90.6% (active) | 45 | 99% (active) | 91.9% (active) | 46 | 100% (active) | 90.5% (active) | 39 | 99% (active) | 89.5% (active) | 45 | 99% (active) | 88.2% (active) | 61 | 99% (active) | 91.5% (active)
2 | CCCCCCCCCCCC(=O)N1CCCC1 | -1 | 99% (active) | 99.4% (active) | -10 | 100% (active) | 99.5% (active) | 3 | 40% | 96.8% (active) | -3 | 99% (active) | 99.2% (active) | -3 | 99% (active) | 99.5% (active) | 7 | 99% (active) | 99.5% (active)
3 | O=C(Nc1ccccc1)c1cc(Cl)ccc1O | -12 | 33% | 62.8% | 3 | 46% | 76% (active) | 32 | 61% | 71.8% (active) | 24 | 33% | 58.5% | 25 | 49% | 74.7% (active) | 21 | 74% (active) | 84% (active)
4 | C/C(=N\NC(=S)N(C)C1CCCCC1)c1ccc2ccccc2n1 | 18 | 88% (active) | 83.2% (active) | 28 | 97% (active) | 80.2% (active) | 28 | 93% (active) | 81.8% (active) | 33 | 88% (active) | 84% (active) | 33 | 96% (active) | 76.9% (active) | 19 | 97% (active) | 89.2% (active)
5 | C/C(=N\NC(=S)N1CCN(c2ccccn2)CC1)c1ncccn1 | 2 | -6% | 32.5% | -20 | -10% | 49.9% | -7 | -13% | 45.9% | -2 | 7% | 83.2% (active) | -10 | -9% | 93.6% (active) | -3 | 10% | 86% (active)
6 | OCCCNc1nc2ccc(Cl)cc2c2ccccc12 | 7 | 5% | 23.6% | 2 | 2% | 12.4% | 6 | 3% | 25.7% | 5 | 1% | 2.7% | -3 | -4% | 23.8% | -1 | 5% | 70.5% (active)
7 | Cc1cc(N(CCC#N)CCC#N)ccc1/C(N=Nc1cccc([N+](=O)[O-])c1)=N/NC(=O)c1cc(Cl)ccc1O | 8 | 47% | 63.4% | 8 | 25% | 47% | 9 | 49% | 66% | -1 | 28% | 23.9% | 8 | 58% | 79.3% (active) | 12 | 29% | 31.9%
8 | N#Cc1cc2cccn2c2c1cnn2-c1ccccc1 | -6 | -5% | 19% | 8 | 4% | -6.8% | -1 | -11% | -1.5% | 3 | 7% | 9.65% | 6 | 5% | -46.9% | -10 | 12% | -2.95%
9 | Cc1ccc(NS(=O)(=O)c2ccc(C)cc2)cc1 | -7 | 92% (active) | 37.6% | -8 | 92% (active) | 14.1% | -11 | 92% (active) | 26.8% | -6 | 68% | 22.4% | -6 | 90% (active) | 28.6% | -4 | 86% (active) | 47.1%
